# hDAT+cocaine – human DAT dopamine uptake with cocaine, either direction; LLC-PK1 hDAT cells, [14C]-dopamine uptake with cocaine IC80; actives deviate in either direction; B-score at 10 µM; actives 1.3% (n = 110,000); Q01959;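 active means Z score or B-score, a plate-position-corrected score, falls beyond the plate's 99.7% confidence bounds, in either direction; inactive means both scores lie inside the 99.7% bounds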;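 further: scored against the spread of the other compound wells on the same plate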
# Target sequence (Q01959 whole entry, looked up): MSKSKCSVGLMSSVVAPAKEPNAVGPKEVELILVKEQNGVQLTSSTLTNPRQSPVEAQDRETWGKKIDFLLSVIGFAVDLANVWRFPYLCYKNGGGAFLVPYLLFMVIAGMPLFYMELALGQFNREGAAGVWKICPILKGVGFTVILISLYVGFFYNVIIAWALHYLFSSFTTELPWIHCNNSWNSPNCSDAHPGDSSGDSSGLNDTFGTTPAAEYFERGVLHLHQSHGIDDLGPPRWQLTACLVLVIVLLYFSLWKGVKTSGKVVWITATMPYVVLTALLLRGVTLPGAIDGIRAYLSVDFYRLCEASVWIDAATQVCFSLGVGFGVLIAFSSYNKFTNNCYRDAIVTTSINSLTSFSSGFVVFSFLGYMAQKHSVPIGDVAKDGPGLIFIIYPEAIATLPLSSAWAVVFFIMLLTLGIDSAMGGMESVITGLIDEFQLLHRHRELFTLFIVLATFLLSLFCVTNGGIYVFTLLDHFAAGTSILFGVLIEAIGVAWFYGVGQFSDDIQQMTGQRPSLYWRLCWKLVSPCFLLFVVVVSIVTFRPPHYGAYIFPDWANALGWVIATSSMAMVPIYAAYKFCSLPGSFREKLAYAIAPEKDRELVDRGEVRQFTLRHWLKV
# CYP2C9 act – activators of human CYP2C9; P11712; recombinant CYP2C9, luciferin-H conversion, luminescence; stronger effect = higher value; factor 1 = untreated enzyme, 0 = blocked; activation factor at 5 µM; actives 1.4% (n = 96,000);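 active means activation factor of 2 or more for CYP2C9 at a 5 µM dose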;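 further: 0 = sulfaphenazole-blocked wells and 1 = vehicle-only wells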
# CYP2C19 act – cytochrome P450 2C19 (human) activation. P33261. recombinant CYP2C19, luciferin-H EGE luminescence; stronger effect = higher value; 0 = fully inhibited enzyme, 1 = untreated enzyme. activation factor at 5 µM. 96,000 tested, under 10 active;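 active means activation factor of at least 2 at 5 µM in the primary screen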;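 further: 0 = wells with 2.5 mM tranylcypromine and 1 = vehicle-only wells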
# D1 mod – allosteric modulators of human D1 dopamine receptor | P21728 | B-score at 10 µM | HEK293 D1, CRE-luciferase, dopamine EC30 potentiation; actives deviate in either direction | AID 641 | actives 5.9% (n = 58,000);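 active means luminescence count or its row- and column-corrected plate score outside the 99.7% band of the plate's sample wells, on either side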
# CYP2C9 inhib – blocks human cytochrome P450 2C9; P11712; CYP2C9 Supersomes, luciferin-H conversion, luminescence; inhibition, % at 5 µM; actives 20% (n = 96,000); AID 777;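 active means blocking of liver enzyme CYP2C9 beyond about 50% at 5 µM, limit read from the data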
# CYP2C19 inh – blocks human cytochrome P450 2C19; P33261; actives 21% (n = 96,000); CYP2C19 Supersomes, luciferin-H EGE luminescence, 30 min; inhibition, % at 5 µM;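 active means CYP2C19 inhibition above a set limit at 5 µM in the primary screen, cut at about 50% in these data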;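 further: plate controls were negative control wells for no effect and 2.5 mM tranylcypromine positive control for full effect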
# * marks the source's active call; other numbers are inactive results; · = no result given. A selection: hits, their analogues and other compounds. The true share with any hit is near 28%.
SMILES,hDAT+cocaine,CYP2C9 act,CYP2C19 act,D1 mod,CYP2C9 inhib,CYP2C19 inh
COc1ccc(C2CC(c3ccccc3)n3nnnc3N2)cc1 (stereo not given),-0.5,0.1,0,·,87*,98*
CCCCc1ccc(-c2c(C#N)c(N)nc3c2CCCC3)s1,0.07,1.2,0.8,·,-24,17
CCN(CC)C(=O)c1[nH]cnc1C(=O)Nc1ccc(OC)cc1,3.1*,·,·,·,·,·
Cc1ccc(Cl)cc1NC(=O)c1cccc(OC(F)F)c1,-0.032,0.7,0.4,·,31,55*
COC(=O)c1[nH]c2ccccc2c1NC(=O)CNC1CCCCC1,0.33,1.2,1.1,-1.2,-17,-11
Cc1cc(C)n(-c2ccc(C(=O)Nc3nc4ccccc4s3)cc2)n1,-0.68,0.8,0.8,0.095,19,24
O=C(Cn1c(=O)oc2ccccc21)c1ccccc1,-0.78,0.7,0.1,-2.6*,25,93*
COc1cc(-c2cc(N)n(S(=O)(=O)c3ccccc3)n2)cc(OC)c1OC,2.6,0,0,·,98*,96*
CCOC(=O)C(C#N)(Cc1cc(OC)cc(OC)c1)Cc1cc(OC)cc(OC)c1,0.64,·,·,·,·,·
O=C(c1ccc(Br)o1)N1CCN(c2ccc3nnc(-c4ccccc4)n3n2)CC1,0.56,0.1,0.2,2.3,88*,79*
COc1cccc(C(=O)Nc2ccc(Cl)c(C(F)(F)F)c2)c1,0.37,0.4,0.7,·,62*,35
COc1ccc(CCn2c(=N)c(C#N)cc3c(=O)n4ccccc4nc32)cc1,·,·,·,-0.023,·,·
COc1ccc2nc(SCC(=O)Nc3ccccc3C)[nH]c2c1,0.77,0.1,0.3,·,88*,68*
O=C(CSc1ncc(-c2ccccc2)[nH]1)Nc1ccccc1,0.078,0.4,0.2,·,56*,75*
COc1ccc(N(CC(=O)Nc2cccc(N(C)S(C)(=O)=O)c2)S(C)(=O)=O)cc1OC,0.26,0.9,1,0.17,10,3
Cn1c(SCC(=O)N2CCCc3ccccc32)nc2cccnc21,0.022,·,·,·,·,·
O/N=C\c1cccn1-c1ccc(Br)cc1,-0.2,0.7,0.3,·,26,68*
CCOc1ccc(C(=O)c2cccs2)cc1,-0.85,0.5,0.3,0.56,47,73*
Cn1nc(-c2ccccc2)c(CSc2ccccc2Cl)c1Cl,-0.3,0.8,0.6,·,24,36
C=CCNC1=C(Cl)C(=O)N(c2cccc(Cl)c2Cl)C1=O,0.017,0.5,0.1,·,47,90*
N/C(=N\OC(=O)c1cccc(F)c1)c1ccccc1,·,1,1,·,-3,0
CSc1ccc(S(=O)(=O)Nc2ccc3c(c2)OCCO3)cc1,-0.75,0.5,0.3,-1.5,48,68*
COc1cc(C(=O)Nc2nnc(-c3sccc3C)s2)cc(OC)c1OC,1.3,1.2,1.1,0.032,-19,-12
CCOC(=O)c1nc(Nc2ccc(C(=O)O)cc2)c2ccccc2n1,-0.008,0.9,1,0.51,6,2
COc1ccc(C(C(=O)NC2CCCC2)N(C(=O)c2ccoc2C)c2ccc(C)cc2)cc1 (stereo not given),0.51,0.3,0.5,·,73*,50*
SMILES,hDAT+cocaine,CYP2C9 act,CYP2C19 act,D1 mod,CYP2C9 inhib,CYP2C19 inh
COc1ccc(OC)c(S(=O)(=O)N2CCC(C(=O)NCCC3=CCCCC3)CC2)c1,-0.84,·,·,-1.4,·,·
CN(C(=O)c1cccnc1)c1nnc(-c2cccnc2)s1,-0.22,1,1,0.62,3,-2
COc1ccc(NC(=S)NCCCn2ccnc2)cc1,-0.15,·,·,·,·,·
CCc1nnc(NC(=O)C(C)N2C(=O)C3C4C=CC(C4)C3C2=O)s1 (stereo not given),-0.01,1,1.2,·,3,-16
CCc1nnc(NC(=O)c2c(O)c3cccc4c3n(c2=O)CC4)s1,·,1,1.1,0.22,-2,-5
CCOC(=O)N1CCN(c2nc(-c3ccco3)cc(C(F)(F)F)n2)CC1,1.1,0.2,0.6,·,75*,42
Cc1[nH]c(=O)[nH]c(=O)c1S(=O)(=O)N1CCCC(C(=O)N2CCC(Cc3ccccc3)CC2)C1 (stereo not given),0.098,1.1,0.5,-0.24,-7,53*
Cc1cc(Nc2ccccc2N2CCOCC2)n2ncnc2n1,-0.44,0.8,1,0.65,16,4
O=C(NCc1ccccc1)c1ccc(/C=N/O)nc1,-0.15,1.1,0.4,-0.26,-15,63*
CCO/C=C/C(O)(CNC(=O)COc1ccccc1F)C(F)(F)F (stereo not given),-1.3,0.7,0.2,0.56,26,85*
CC(NC(=O)CN1C(=O)NC(Cc2ccccc2)(Cc2ccccc2)C1=O)C12CC3CC(CC(C3)C1)C2 (stereo not given),0.063,0.9,0.8,·,8,21
CCCc1cc(=O)[nH]c(SCC(=O)Nc2ccccc2C#N)n1,0.61,1.3,1,·,-29,2
COc1ccc(Br)cc1CNC(=O)CCc1nc(-c2ccc(C)cc2)no1,0.13,0.9,0.9,-0.059,10,5
CC(/C=C/c1ccccc1)=N\NC(N)=S,-0.064,0.9,0.8,·,14,19
O=C(c1ccco1)N1CCC(c2nc(-c3ccccc3Cl)no2)CC1,1.4,0.4,0.5,0.058,57*,50
CCc1nc(SCC(=O)Nc2nc3c(s2)CCCC3)c2ccccc2n1,0.16,0.8,1,·,16,-3
CCC(=O)Nc1c2c(nn1-c1ccccc1C)CSC2,-1.7,·,·,-0.55,·,·
CCOC(=O)N1CCN(CCC(=O)c2ccc(Cl)cc2)CC1,-0.0022,0.4,0.6,-0.42,64*,37
COc1ccc(NS(=O)(=O)c2coc(C(N)=O)c2)cc1Cl,0.21,·,·,-0.16,·,·
C=CCOC(=O)C1=C[C@H](C2CCCCC2)[C@@H](CCCO)[C@H](OCC)O1,0.16,·,·,·,·,·
CCCCSc1nnc2c(n1)OC(C(=O)c1ccccc1)Nc1ccccc1-2 (stereo not given),·,0.1,0.5,·,87*,49
O=C(Nc1cccc(Cn2cccn2)c1)c1cc2c(s1)CCCC2,0.44,1.9,0.5,0.023,-95,54*
CC(C)c1cc(C(N)=O)c(NC(=O)c2cccc(COc3ccc(Cl)cc3)c2)s1,·,0.3,0.3,·,72*,74*
CCO[C@H]1OC(C(=O)N2CCOCC2)=C[C@@H](C2CC2)[C@@H]1CCCO,-0.46,·,·,·,·,·
O=C(NCC(=O)N(Cc1cccs1)C(C(=O)NC1CCCC1)c1cccnc1)c1ccco1 (stereo not given),-0.0009,·,·,·,·,·
CC1(C)CC(=O)C2=C(C1)N(Cc1ccco1)C(=O)C2(O)C(F)(F)F (stereo not given),0.011,0.9,0.9,0.63,9,11
CC1CCN(C(=O)c2scc3c2OCCO3)CC1,-0.064,0.9,0.8,-1.2,8,16
O=C(NCC(c1cccnc1)N1CCN(c2ccc(F)cc2)CC1)c1ccc2c(c1)OCO2 (stereo not given),0.89,0.2,0.4,-1.2,80*,64*

# Compound activity: PubChem, several laboratories
